Sampled rows, rich in hits. Any-hit rate of the full collection: about 10%.
MmCpn inh – Inhibitors of TCP-1 ring complex (TRiC) of Methanococcus maripaludis (MmCpn): qHTS. purified Mm-Cpn ATPase, ADP Transcreener TR-FRET. Potency, µM (series often up to 76.9 µM), without a hit: top-dose activity, negative = inhibition, actives largely listed as inhibitors. hit rate 0.031% among 330,000. AID 504842, 2011; note: potency is the fitted concentration of half-maximal effect; nearly all actives have a fitted effect of over 80% in size
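ATP (10 uM final) was added to archaeal chaperonin (25 nM final) after 10 min exposure to test compound at 37°C; after 30 min further incubation, ADP was detected by competitive TR-FRET.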
PLK1 PBD block – qHTS for Inhibitors of PLK1-PDB (polo-like kinase 1 - polo-box domain): Primary Screen. hit rate 2.8% among 360,000. Potency, µM, for inactives: max response, negative = inhibition, hits mostly inhibitors. Plk1 PBD binding of FITC phosphopeptide, fluorescence polarization. Serine/threonine-protein kinase PLK1 (Homo sapiens), P53350; note: potency is the fitted concentration of half-maximal effect; series mostly up to about 57 µM; nearly all actives have a fitted effect of over 65% in size
CCT modulator – High-Throughput Screening for Modulators of Cytosolic Chaperonin Activity; purified chaperonin ATPase assay, HTRF ADP detection, 30 min; activity change, % (test concentration not listed), hits read low; hit rate 0.3% among 360,000; in the data active = activity change below about -30%
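We incubate TRiC, 40 or 20 nM final, with library compounds at 76 uM and 10 uM ATP for 30 min at 37 °C. ADP formed is detected with Transcreener HTRF reagents after 30 min at room temperature.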
Sfp PPTase inh – qHTS Assay for Inhibitors of Bacillus subtilis Sfp phosphopantetheinyl transferase (PPTase); hit rate 3.5% among 310,000; Biochemical Sfp PPTase activity, qHTS; Potency, µM, for the others: largest response in the series, negative = inhibition, most hits filed as inhibitors; 4'-phosphopantetheinyl transferase ffp (Bacillus subtilis), Q9F4F7;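 note: the enzyme is Sfp with the accession as filed and its product quenches rhodamine fluorescence; potency is the fitted concentration of half-maximal effect; 0% = enzyme reaction without inhibitor and -100% = no enzyme wells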
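After 15 min at room temperature with compound, 15 nM Sfp received 5 uM rhodamine-CoA plus 12.5 uM BHQ-2-ybbR (50 mM Hepes pH 7.6, 10 mM MgCl2). Rate came from the fluorescence difference over 30 min, ex 525/em 598 nm.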
G9a block – qHTS Assay for Inhibitors of Histone Lysine Methyltransferase G9a | hit rate 8.8% among 350,000 | G9a H3K9 monomethylation, AlphaScreen, 2 h | Histone-lysine N-methyltransferase EHMT2 (Homo sapiens), Q96KQ7 | AID 504332, 2011 | Potency, µM (series often up to 102 µM), inactives show at the top dose activity, negative = inhibition, most hits filed as inhibitors; note: potency is the fitted concentration of half-maximal effect; nearly all actives have a fitted effect of over 75% in size
Target sequence (Q96KQ7 913-1193 limits assumed): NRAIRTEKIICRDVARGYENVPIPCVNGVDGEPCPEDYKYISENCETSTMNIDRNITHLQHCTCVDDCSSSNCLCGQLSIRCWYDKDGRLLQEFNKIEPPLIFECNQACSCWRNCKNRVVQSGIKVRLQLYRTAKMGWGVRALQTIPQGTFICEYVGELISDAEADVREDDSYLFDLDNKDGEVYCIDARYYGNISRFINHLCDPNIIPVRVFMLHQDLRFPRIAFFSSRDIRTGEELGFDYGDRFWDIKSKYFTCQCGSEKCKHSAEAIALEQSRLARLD
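G9a (20 nM) was preincubated 15 min with compound, then reacted 2 h at room temperature with 500 nM biotin-H3K9 peptide and 20 µM SAM. Monomethyl-H3K9 detected by AlphaScreen using anti-H3K9me1 antibody.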
VDR inhibitor – Inhibitors of the vitamin D receptor (VDR): qHTS; Vitamin D3 receptor (Homo sapiens), P11473; VDR-SRC2-3 peptide fluorescence polarization, 2 h; Potency, µM, inactives show max response, negative = inhibition, hits mostly inhibitors; hit rate 0.93% among 400,000; AID 504847, 2011; note: potency is the fitted concentration of half-maximal effect
Target sequence (P11473 whole entry, looked up): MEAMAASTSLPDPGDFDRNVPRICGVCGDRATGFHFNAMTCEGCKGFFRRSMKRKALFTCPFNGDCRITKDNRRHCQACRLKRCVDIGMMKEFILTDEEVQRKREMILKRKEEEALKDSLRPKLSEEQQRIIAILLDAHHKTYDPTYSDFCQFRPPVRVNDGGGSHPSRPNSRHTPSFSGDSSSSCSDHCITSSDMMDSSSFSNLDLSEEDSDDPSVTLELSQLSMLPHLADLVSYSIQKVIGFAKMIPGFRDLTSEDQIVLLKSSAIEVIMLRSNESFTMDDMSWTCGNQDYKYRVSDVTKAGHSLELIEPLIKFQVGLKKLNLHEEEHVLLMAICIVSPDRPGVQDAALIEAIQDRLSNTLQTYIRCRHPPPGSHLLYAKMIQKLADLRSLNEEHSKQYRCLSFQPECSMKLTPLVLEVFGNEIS
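Fluorescence polarization assay measuring small-molecule disruption of VDR binding to the coregulator peptide SRC2-3. Compounds were pin-transferred (23 nl) into the reagent mix and incubated 2 h at room temperature before reading.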
Active calls of the source: *; ? = inconclusive; · = no result given; [ ] = another dose, or the depositor's remark. Unless noted, calls come from the whole dose curve; as a rule, active = well fitted curve in the direction sought with a large enough effect; inconclusive = small, poorly fitted or top-dose-only effect, or another doubt; inactive = no such curve, though single readings can be large; an effect the other way counts as inactive or inconclusive. Unless noted, % is set by controls: 0 for no effect and ±100 for the full control effect.

SMILES | MmCpn inh | PLK1 PBD block | CCT modulator | Sfp PPTase inh | G9a block | VDR inhibitor
Cc1ccc(OCc2cc(C(=O)N(C)Cc3cnc4ccccn34)no2)cc1C | 2.2% | 21.2µM* | 0.7 | 3.4% | -11.1% | ?
Cc1ccc(Nc2nc(-c3ccc(O)c(O)c3)cs2)nc1 | -9.6% | -11.8% | -2.7 | 35.5µM* | 15.8µM* | 1.3%
COCOc1cc(OC)ccc1C(=O)/C=C/c1cccc(C(F)(F)F)c1 | · | · | · | -3.3% | · | 28.2µM*
Cc1ccccc1NC(=O)Cc1nc(-c2c[nH]c(C(=O)N3CCCC3)c2)cs1 | -0.9% | -5.9% | 1.4 | · | ? | -16.3%
CCCCn1c(N)c(N(CCC(C)C)C(=O)C2CC(=O)N(c3cccc(SC)c3)C2)c(=O)[nH]c1=O (stereo unspecified) | 0.2% | -5.9% | -0.5 | · | 14.1µM* | -5.7%
Cc1ccc(C)c(NS(=O)(=O)c2cc(C(N)=O)ccc2C)c1 | 2.2% | -6.6% | -2.0 | 7.9% | -15.2%[12.7 µM] | -8.7%
COC(=O)c1ccc(CN(C(C)=O)c2ccccc2)o1 | -1.1% | 26.7µM* | -0.5 | 8.2% | ? | ?
Cc1ccn2c(c1)nc(=O)c1cc(S(=O)(=O)N3CCC(C)CC3)c(Cl)cc12 | · | · | · | · | 2.6%[59 µM] | 8.1%
O=C(NCc1ccccc1)/C(=C\c1ccc([N+](=O)[O-])cc1)NC(=O)c1ccco1 | 1.6% | -1.9% | 1.1 | 4.5% | 9.3% | 1.0%
COc1ccc2nc(C)[nH]c(=O)c2c1 | 0.2% | -0.4% | -3.1 | 15.6% | -1.9% | 14.1%
O=C(CSc1ncccn1)N1CCc2ccccc2C1 | 5.2% | -6.2% | 1.1 | -14.8% | -23.9% | -2.5%
Cc1[nH]n(-c2ccccc2)c(=O)c1N=Nc1ccc(C(=O)O)cc1 | -0.4% | -5.3% | -6.8 | 1.9% | 79.4µM* | -15.6%
O=C(c1ccccc1)c1cccc(NC(=O)c2ccc(Br)o2)c1 | 2.2% | -2.7% | -20.9 | 15.8% | 44.7µM* | 3.9%
CN1CCc2c1nc1ccccc1c2N (tested in a mixture with another compound) | -2.3% | 4.7% | 1.3 | 4.3% | 79.4µM* | 0.4%
Cc1cc(C)c2c(=O)cc(C(=O)Nc3sc4c(c3C(=O)NCc3ccccc3)CCCC4)oc2c1 | · | · | · | · | 4.5%[59 µM] | -7.6%
Cc1cc(C)n(Cc2ccc(C(=O)NN)o2)n1 | -0.4% | 1.7% | -49.9* | -16.5% | · | -18.2%
O=C(CSc1nnc(-c2ccc(S(=O)(=O)N3CCCC3)cc2)n1CC1CCCO1)NC1CC1 (stereo unspecified) | -1.8% | -4.7% | 1.2 | -0.7% | 50.1µM* | -9.7%
Cc1ccccc1C(=O)OCc1cc(=O)n2nc(C3CC3)sc2n1 | · | · | · | · | 3.8%[59 µM] | 4.6%
OC(CNCc1ccccc1)(c1ccccc1)c1ccccc1 | 3.9% | ? | -12.7 | 1.4% | 23.4% | -16.0%
Cc1ccc(CSC2=Nc3ccccc3C3=NC(CCC(=O)N4CCN(c5ccccc5)CC4)C(=O)N23)cc1 (stereo unspecified) | · | · | · | · | 17.8µM* | -0.3%
O=C(NC(=S)Nc1ccccc1N1CCCC1)c1cccc(F)c1 | 1.4% | ? | 0.8 | ? | 25.1µM* | -1.1%
COC(=O)c1ccc(-c2ccc(/C=N/NC(=O)CC3(C)OCCCO3)o2)cc1 | -1.9% | -3.1% | -1.1 | 50.1µM* | 4.7%[12.7 µM] | -8.8%
FC(F)(F)c1cccc(N2CCC(N=CN3CCCCCC3)=N2)c1 | -5.0% | ? | -0.6 | 0.7% | 39.8µM* | 10.9%
COc1ccc(NC(=O)c2c(C)oc3ccc(O)c(CN4CCOCC4)c23)cc1 | · | · | · | · | -3.7%[59 µM] | 0.2%
O=C(CCC(=O)Nc1cccc([N+](=O)[O-])c1)NCc1ccccc1 | 1.5% | -1.4% | -1.2 | 10.8% | -10.3% | -15.7%
SMILES | MmCpn inh | PLK1 PBD block | CCT modulator | Sfp PPTase inh | G9a block | VDR inhibitor
C[C@@H](c1ccccc1)N1C(=O)[C@H]2[C@H]3[C@H](O)[C@H](O)C/C(=N/NC(=O)OCc4ccccc4)[C@H]3CC[C@@H]2C1=O | · | · | · | -8.6% | · | ·
COc1ccc(S(=O)(=O)CCC(=O)NCCc2ccc(Cl)cc2)cc1 | 0.8% | -9.8% | -1.6 | 3.9% | 7.5% | -4.6%
Sc1oc(-c2ccccc2)cc1C=Nc1ccccc1 | -4.3% | -8.5% | 1.4 | -15.4% | 0.891µM* | ?
Cc1ccc(C(=O)Nc2nnc(S(=O)(=O)N(C)Cc3ccc(Cl)cc3)s2)cc1 | · | · | · | · | 10.0%[59 µM] | 9.3%
COc1cc(/C=N/NC(=O)C2=NNC(=O)C2C)ccc1O (stereo unspecified) | -21.7% | 1.6% | -2.3 | 50.1µM* | ? | 2.0%
O=[N+]([O-])c1ccccc1/C=N/n1c(-c2cccnc2)n[nH]c1=S | 2.4% | -22.7% | 0.4 | ? | 2.51µM* | -2.7%
CC1(C)CC(=O)C2=C(C1)OC(N)=C(C#N)C2c1ccoc1 (stereo unspecified) | -5.4% | 4.2% | 0.8 | 6.9% | 7.2% | 5.0%
CCC(=O)N1c2ccc(S(=O)(=O)N3CCCCCC3)cc2CC1C (stereo unspecified) | · | · | · | · | 5.1%[59 µM] | -1.1%
CCOC(=O)c1c(NC(=O)c2cc3nc(-c4ccc(OC)cc4)cc(C(F)(F)F)n3n2)sc(C)c1C | · | · | · | · | -11.6%[59 µM] | 13.7%
CCOC(=O)c1c(NC(=O)C(C)Sc2cn(CCNC(=O)c3ccccc3OC)c3ccccc23)sc2c1CCC2 (stereo unspecified) | · | · | · | · | ? | 3.2%
CCn1c(CNC(C)=O)nnc1SCC(=O)c1ccc(Br)cc1 | -0.9% | -20.7% | -0.4 | ? | 11.2µM* | -67.7%
CCOC(=O)c1c(NC(=O)c2ccc(S(=O)(=O)N(C)C3CCCCC3)cc2)sc2c1CCN(C(C)C)C2 | · | · | · | · | -5.3%[59 µM] | -2.1%
CCN(CC)CC(=O)Nc1c2c(nc3ccccc13)N(C)CC2 | -5.6% | -8.9% | -5.6 | ? | · | -14.7%
COc1ccc(-c2c(C#N)c(SCC(=O)Nc3cccc(Cl)c3)nc(C)c2C(=O)Nc2ccccc2)cc1OC | · | · | · | · | -2.2%[59 µM] | 7.0%
CC(=O)OCCn1c(C)[n+](CCOC(C)=O)c2cc(Cl)c(Cl)cc21 | 1.1% | -0.3% | 1.0 | 3.7% | 50.1µM* | 2.4%
CCOc1cccc2sc(N(CCN(C)C)C(=O)c3ccc4ccccc4c3)nc12 | -0.6% | -10.0% | 0.5 | -7.1% | 50.1µM* | 18.5%
CC(C)c1ccc(NC(=O)CCS(=O)(=O)c2ccc3c(c2)CC(=O)N3C)cc1 | · | · | · | · | 6.6%[59 µM] | 9.1%
CCOC(=O)C(O)(NC(=O)c1cccnc1)C(F)(F)F (stereo unspecified) | -2.0% | 2.8% | 0.4 | 8.5% | ? | 3.2%

From PubChem BioAssay
